# Assay results published in PubChem BioAssay (Tox21).
# Records with an inconclusive call do not appear. Unmarked numbers belong to inactive results. Calls follow the shape of the full dose curve.
# Target: Thyrotropin receptor (Homo sapiens) (UniProt P16473)
# Test: qHTS assay to identify small molecule antagonists of the thyroid stimulating hormone receptor (TSHR) signaling pathway (AID 1259385); also: nearly all actives have a fitted effect of over 20% in size
# Conditions: TSHR-HEK293 cAMP HTRF, TSH-stimulated antagonist mode; series mostly up to 92.4 µM; activity change, negative = inhibition: at the top concentration
# Excerpt: U.S. Tox21 Program National Center for Advancing Translational Sciences [NCATS] NIH Chemical Genomics Center [NCGC] U.S. Environmental Protection Agency [EPA] National Institutes of Environmental Health Sciences [NIEHS] National Toxicology Program [NTP] U.S. Food and Drug Administration [FDA] Tox21 Assay Overview: TSHR is the receptor for thyrotropin (thyroid stimulating hormone or TSH), a member of the glycoprotein hormone family. TSH is released by the anterior pituitary gland and is the main regulator of thyroid gland growth and development. Upon binding circulating thyrotropin, a G-protein signal cascade activates adenylyl cyclase and […] cAMP concentration is increased. cAMP is a key second messenger involved extensively in cellular signal transduction pathways associated with the majority of G-protein coupled receptors (GPCRs). The activation of these GPCRs by neurotransmitters, lipids, nucleotides, peptides and hormones results in the activation or the inhibition of plasma membrane-bound adenylate cyclase through heterotrimeric G-proteins. A cell-based TSHR assay can be used to screen chemical compounds that modulate TSHR either in agonist or antagonist mode.
# Tox21 Assay Protocol Summary: TSHR-Hek293 cells were dispensed at 800 cells/4uL/well in 1536-well white plates using a Multidrop dispenser. After the assay plates were incubated at a 37C/5% CO2 incubator for 18 hrs, 23 nL of compounds dissolved in DMSO, positive controls or DMSO only was transferred to the assay plate by a pin tool, followed by 1 ul medium containing Ro20-1724. For the antagonist mode screening, 1 uL of TSH was added on the top of the cell/compound mixtures to achieve a final agonist concentration of 1.5 ng/mL. After 30 min of incubation at room temperature, 2.5 ul/well of cAMP-d2 and 2.5 ul/well of anti-cAMP-cryptate were added respectively into the assay plates using a Flying Reagent Dispenser. The plates were incubated at room temperature for 1 hr. The fluorescence intensity in the plates was measured using an Envision plate reader. Each test compound was measured at 15 concentrations and in triplicates.
# % is scaled to controls: 0 for no effect and ±100 for the full control effect.
# Chain of Thyrotropin receptor (Homo sapiens) (P16473 whole entry, looked up): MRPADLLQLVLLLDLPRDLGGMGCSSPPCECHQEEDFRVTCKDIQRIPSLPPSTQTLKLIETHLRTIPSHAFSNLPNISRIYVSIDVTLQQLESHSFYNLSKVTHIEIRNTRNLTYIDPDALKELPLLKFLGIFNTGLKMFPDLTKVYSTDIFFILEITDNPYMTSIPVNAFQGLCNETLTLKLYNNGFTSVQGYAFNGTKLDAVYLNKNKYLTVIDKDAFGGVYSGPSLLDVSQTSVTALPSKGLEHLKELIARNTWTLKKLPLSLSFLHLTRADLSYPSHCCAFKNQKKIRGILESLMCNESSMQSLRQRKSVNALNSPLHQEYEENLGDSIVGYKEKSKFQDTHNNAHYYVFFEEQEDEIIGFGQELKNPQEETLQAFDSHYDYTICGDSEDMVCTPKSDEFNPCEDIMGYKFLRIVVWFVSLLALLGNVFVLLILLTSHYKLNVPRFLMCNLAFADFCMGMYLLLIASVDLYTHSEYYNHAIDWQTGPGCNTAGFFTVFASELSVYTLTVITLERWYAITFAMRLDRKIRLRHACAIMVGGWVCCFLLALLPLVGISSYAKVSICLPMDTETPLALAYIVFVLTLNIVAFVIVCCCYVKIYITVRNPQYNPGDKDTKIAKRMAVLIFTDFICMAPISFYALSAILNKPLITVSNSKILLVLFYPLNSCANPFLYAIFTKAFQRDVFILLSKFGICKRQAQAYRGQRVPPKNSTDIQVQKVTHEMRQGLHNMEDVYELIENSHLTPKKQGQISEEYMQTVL
row,Compound,"activity change, negative = inhibition"
1,CCC1COC(=O)O1 (stereo not given),-2.12%
2,CCOC(=O)CCc1ccccc1,-0.386%
3,C[CH2][Ge]([Cl])([CH2]C)[CH2]C,-0.427%
4,COc1ccc(OC)c(NC(=O)CC(C)=O)c1,0.877%
5,O=S(=O)(O)SSS(=O)(=O)O,0.752%
6,CC1(N)CCC(C(C)(C)N)CC1 (stereo not given),1.02%
7,O=c1[nH]c(=O)c2ccccc2o1,3.71% [at 42.5 µM]
8,FC(F)(F)/C(=N\OCC1OCCO1)c1ccc(Cl)cc1,-9.87%
9,CCCCCC1Nc2cc(C(F)(F)F)c(S(N)(=O)=O)cc2S(=O)(=O)N1 (stereo not given),-12% [at 42.5 µM]
10,CCCCC[Si](OCC)(OCC)OCC,0.0772%
11,O=C(O)c1ccccc1C(=O)OCc1ccccc1,-1.24%
12,CC(C)CCO,-0.658%
13,Nc1nc(=O)n([C@@H]2O[C@H](CO)[C@@H](O)[C@@H]2F)cc1I,2.19% [at 42.5 µM]
14,CCCCCCCCCCCCCC(=O)OC,0.899%
15,CC(C)COC(=O)/C=C/c1ccccc1,-8.1%
16,Cc1nc2ccccc2c(=O)o1,-0.726%
17,CO/N=C(/C(=O)N[C@@H]1C(=O)N2C(C(=O)O)=C(Cn3nnc(C)n3)CS[C@H]12)c1csc(N)n1,0.281% [at 42.5 µM]
18,CCC(=O)OCCC(C)CCC=C(C)C (stereo not given),7.08%
19,Cc1ncc([N+](=O)[O-])n1CC(O)CCl (stereo not given),0.329% [at 42.5 µM]
20,CC(C)COC(=O)CCCCC(=O)OCC(C)C,-6.86%

row,Compound,"activity change, negative = inhibition"
1,FC(F)(F)c1ccc(Cl)cc1Cl,-1.98%
2,Cc1nc2n(c(=O)c1CCN1CCC(C(=O)c3ccc(F)cc3)CC1)CCS2,4.04% [at 42.5 µM]
3,CCCCCC1CCCC(=O)O1 (stereo not given),0.232%
4,CC(=O)N1CCN(c2ccc(O)cc2)CC1,4.84% [at 42.5 µM]
5,O=C(O)C(=O)Nc1cccc(-c2nn[nH]n2)c1,0.116% [at 42.5 µM]
6,C=C(C)C(=O)OC,0.688%
7,COC(/C=C(\C)CCC=C(C)C)OC,6.14%
8,O=C1OC(=O)c2cc(Oc3ccc4c(c3)C(=O)OC4=O)ccc21,-0.816%
9,O=C(CN1CCN(Cc2ccc3c(c2)OCO3)CC1)N1c2ccccc2Sc2ccccc21,0.767% [at 42.5 µM]
10,COc1cc2c3cc1Oc1cc(ccc1O)C[C@@H]1c4c(cc(OC)c(O)c4Oc4ccc(cc4)C[C@@H]3N(C)CC2)CC[N+]1(C)C,-5.05% [at 42.5 µM]
11,C=C(C)[C@@H]1CC[C@@H](C)C[C@@H]1O,1.22%
12,CCC1Nc2cc(Cl)c(S(N)(=O)=O)cc2S(=O)(=O)N1 (stereo not given),-0.603% [at 42.5 µM]
13,Cc1nc(C)nc(N2C[C@@H](C)N(c3ccnc([C@@H](C)O)n3)[C@@H](C)C2)n1,0.622% [at 42.5 µM]
14,Cc1nc([N+](=O)[O-])cn1-c1ccc([N+](=O)[O-])cc1,2.64% [at 42.5 µM]
15,CCN(CCC#N)c1ccccc1,-2.44%
16,NS(=O)(=O)c1cc2c(cc1Cl)NC(C(Cl)Cl)NS2(=O)=O (stereo not given),3.54% [at 42.5 µM]
17,CC(C)CCCC(C)CC=O (stereo not given),-0.402%
18,Nc1ccc(S(=O)(=O)NC(=O)c2ccccc2)cc1,-0.129% [at 42.5 µM]
19,COCC(=O)Nc1c(I)c(C(=O)NCC(O)CO)c(I)c(C(=O)N(C)CC(O)CO)c1I (stereo not given),0.937% [at 42.5 µM]
20,Oc1ccccc1Cc1ccccc1O,0.0753%
